Measured values reported in PubChem BioAssay (NCATS).
Records with an inconclusive call do not appear. A call without a number means that no potency is given here. Activity calls are given as the source filed them. The call rests on the fitted dose curve; in most records, active means well fitted curve in the direction sought with a large enough effect; inconclusive means small, poorly fitted or top-dose-only effect, or another doubt; inactive means no such curve, though single readings can be large; an effect the other way counts as inactive or inconclusive.

Assays:
[1] = tested on: Zika virus NS2B-NS3 protease (linked construct); assay: Primary screen NINDS Rhodamine qHTS for Zika virus inhibitors (AID 1347160); further: nearly all actives have a fitted effect of over 55% in size; further: potency means the concentration at half of the fitted maximal effect
Summary of the method: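 Rhodamine110-peptide cleavage (1.5 µM substrate) by 25 nM linked NS2B-NS3 enzyme at pH 8.0 (Tris, Tween 20), after 15 min RT preincubation with compounds; 15-min fluorescence change normalized to controls and Hill-fitted.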

[2] = OV-KATE Cancer Cell Toxicity qHTS against the NCATS CANVASS Library (AID 1347345); further: potency means the concentration at half of the fitted maximal effect
Summary of the method: (§1)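 Cells were seeded at 1000 per well, allowed 4 h at 37 degrees C/5% CO2, then pin-treated with an 11-point compound series. After 72 h, viability was read as CellTiter-Glo luminescence following 15min at room temperature.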

[3] = HPAF-II Cancer Cell Toxicity qHTS against the NCATS CANVASS Library (AID 1347346); further: nearly all actives have a fitted effect of over 55% in size; further: potency means the concentration at half of the fitted maximal effect
Summary of the method: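 1000 HPAF-II cells/well; 4 h pre-incubation; 11-pnt compound titration; 72 h, 37 degrees C/5% CO2; CellTiter-Glo, 15 min RT; luminescence read.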

[4] = OV-SAHO Cancer Cell Toxicity qHTS against the NCATS CANVASS Library (AID 1347348); further: nearly all actives have a fitted effect of over 55% in size; further: potency means the concentration at half of the fitted maximal effect
Summary of the method: as §1

[5] = HPAF-II 24hr Apoptosis Induction qHTS against the NCATS CANVASS Library (AID 1347356)
Summary of the method: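 500 HPAF-II cells/well; compounds in 11-pnt qHTS; 24 h, 37 C/5% CO2; Caspase-Glo 3/7 added, 15 min RT dark; luminescence read. Doxorubicin control.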

[6] = HPAF-II 12hr Apoptosis Induction qHTS against the NCATS CANVASS Library (AID 1347358)
Summary of the method: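 Caspase-Glo 3/7 luminescence (DEVD substrate) reports caspase activity in HPAF-II cells after 12 h compound treatment at 37 degrees C. Compounds were tested in an 11-point series. Doxorubicin served as control.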

[7] = HEK293 24hr Apoptosis Induction qHTS against the NCATS CANVASS Library (AID 1347359); further: potency means the concentration at half of the fitted maximal effect
Summary of the method: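 HEK293 cells, 500 per well, exposed to an 11-point compound series for 24 hours at 37 degrees C. Caspase 3/7 activity read by Caspase-Glo luminescence (DEVD substrate) after 15 min at room temperature.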

[8] = HEK293 12hr Apoptosis Induction qHTS against the NCATS CANVASS Library (AID 1347361); further: potency means the concentration at half of the fitted maximal effect
Summary of the method: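 HEK293 cells (500/well) were exposed to an 11-point qHTS concentration series for 12 hours at 37 degrees C. Caspase-3/7 activity was then read by DEVD-substrate luciferase luminescence after 15 min at room temperature.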

[9] = qHTS for ATAD5 Agonist screened against the NCATS CANVASS Library (AID 1347367);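 further: luciferase reporter driven by ATAD5 which rises upon DNA damage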; further: potency means the concentration at half of the fitted maximal effect
Summary of the method: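 Luciferase reporter under ATAD5 control, stably integrated in HEK293T cells (2000/well). Compounds (11 points) incubated 16 h at 37C; viability read first by CellTiter-Fluor, then luminescence reporting ATAD5 activation. MMS positive control.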

[10] = MCF7 Cancer Cell Toxicity qHTS against the NCATS CANVASS Library (AID 1347369); further: potency means the concentration at half of the fitted maximal effect
Summary of the method: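 MCF7 cells (500/well) were exposed 72 h at 37 °C to compounds in an 11-point series. Viability was read as ATP content by CellTiterGlo luminescence.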

[11] = qHTS for ATAD5 Antagonist screened against the NCATS CANVASS Library (AID 1347370); further: nearly all actives have a fitted effect of over 65% in size; further: potency means the concentration at half of the fitted maximal effect
Summary of the method: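 HEK293T-ATAD5 luc reporter, 2000 cells/well; 5hr attach; cpd + 10 uM 5-FUrd; 16hr 37C, 5% CO2. Readouts: CellTiter-Fluor fluorescence (1hr), then Amplite luciferase luminescence (30min RT).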

[12] = J3T Cancer Cell Toxicity qHTS against the NCATS CANVASS Library (AID 1347371); further: potency means the concentration at half of the fitted maximal effect
Summary of the method: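 Dog glioma J3T, 500 cells/well; cpd 11-pt qHTS; 72 hr, 37C/5% CO2; CellTiterGlo ATP luminescence readout.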

[13] = target: Nuclear receptor subfamily 1 group I member 3 (Homo sapiens) (UniProt Q14994); assay: qHTS for Constitutive Androstane Receptor (CAR) Agonist screened against the NCATS CANVASS Library (AID 1347373);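 further: every well also contained 1.5 µM PK11195 alongside the test compound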
Summary of the method: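 Luciferase read-out (ONE-Glo, 30 min RT) of CYP2B6-2.2kb promoter activity in double-stable HepG2-hCAR cells after 24hr compound exposure with 1.5uM PK11195 present; viability measured first by CellTiter-Fluor.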

[14] = 10-beta competent E. coli microbial cell viability qHTS against the NCATS CANVASS Library (AID 1347376); further: series mostly up to about 46 µM
Summary of the method: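 Luminescence from BacTiter-Glo ATP detection served as the viability read-out; bacteria (0.2 OD) had been incubated overnight at 37C with pin-transferred compounds at 11 concentrations.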

[15] = qHTS for Inflammasome Signaling Inhibitors: IL-1-beta AlphaLISA screen against the NCATS CANVASS Library (AID 1347379);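 further: human THP-1 cells primed with LPS then triggered with ATP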
Summary of the method: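 THP-1, 1 hr compound pre-incubation, then LPS 250 ng/mL + ATP 1.25 mM (final); 16 hr total with compound; IL-1B AlphaLISA, ex 680/em 615 nm; 11-point qHTS, up to 57.5 uM final.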

[16] = Cytotoxicity qHTS for assessment of Hepg2 cells membrane integrity screened against the NCATS CANVASS Library (AID 1347387)
Summary of the method: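 LDH release read by fluorescence (560 nm ex/590 nm em) after CytoTox-ONE addition and 10 min RT; signal tracks lysed cells. HepG2, 2000 cells/well, plated overnight; compound 5 hr, 37C, 5% CO2, final 0.59 nM - 46 uM, 11 points.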

[17] = qHTS for activators of dead-cell proteases activity screened against the NCATS CANVASS Library (AID 1347392);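 further: luminescence from protease leaking out of membrane-damaged cells cleaving impermeant substrate; rising signal means more cytotoxicity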
Summary of the method: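 HepG2, 2000 cells/well, 18 h attach; cpd 11-pt, 5 h 37C 5% CO2; CytoTox-Glo (AAF-aminoluciferin) 15 min RT; luminescence read.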

[18] = Vero-766 cells viability qHTS against the NCATS CANVASS Library: Counterscreen for Zika virus inhibition assay (AID 1347394); further: nearly all actives have a fitted effect of over 60% in size; further: potency means the concentration at half of the fitted maximal effect
Summary of the method: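 Vero 766 cells (1000/well), without Zika virus, were exposed to compounds for 72 h at 37C. Viability was measured by CellTiter Glo luminescence. Media-only wells served as 100% inhibition.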

[19] = Viability qHTS for inhibitors of the SERCaMP assay screened against the NCATS CANVASS Library (AID 1347400); further: nearly all actives have a fitted effect of over 70% in size; further: potency means the concentration at half of the fitted maximal effect
Summary of the method: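 CellTiter-Glo luminescence readout after 48 h compound exposure (11-pnt qHTS series) of SH-SY5Y-GLuc SERCaMP MJH297 cells seeded at 1000 cells/well; bortezomib positive control.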

[20] = KB-3-1 Cancer Cell Toxicity qHTS against the NCATS CANVASS Library (AID 1347366); further: nearly all actives have a fitted effect of over 75% in size; further: potency means the concentration at half of the fitted maximal effect
Summary of the method: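 KB-3-1 cells (500/well) in DMEM with 10% FBS were exposed to compounds for 72 h at 37C. Viability was read by CellTiter-Glo luminescence.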

Chain of Nuclear receptor subfamily 1 group I member 3 (Homo sapiens) (Q14994 whole entry, looked up): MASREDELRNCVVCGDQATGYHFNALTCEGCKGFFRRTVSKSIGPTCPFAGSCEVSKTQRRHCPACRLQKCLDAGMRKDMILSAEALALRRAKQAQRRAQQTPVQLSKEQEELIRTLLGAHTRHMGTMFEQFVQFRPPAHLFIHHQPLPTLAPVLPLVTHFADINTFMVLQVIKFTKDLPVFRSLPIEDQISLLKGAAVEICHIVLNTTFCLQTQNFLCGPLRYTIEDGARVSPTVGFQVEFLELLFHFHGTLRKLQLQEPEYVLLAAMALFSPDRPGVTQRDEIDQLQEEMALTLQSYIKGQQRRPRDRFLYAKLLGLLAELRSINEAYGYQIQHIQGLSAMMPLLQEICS

Structure (SMILES)	Potency [1]	Potency [2]	Potency [3]	Potency [4]	outcome [5]	Potency [6]	Potency [7]	Potency [8]	Potency [9]	Potency [10]	Potency [11]	Potency [12]	outcome [13]	outcome [14]	Potency [15]	outcome [16]	Potency [17]	Potency [18]	Potency [19]	Potency [20]
COc1ccc(CCCc2cc(O)c(OC)c(O)c2)c(O)c1O	11 µM (active)	inactive	inactive	inactive	inactive	inactive	inactive	inactive	inactive	inactive	11.7 µM (active)	inactive	inactive	inactive	inactive	inactive	inactive	inactive	inactive	–
C[C@@H]1O[C@@H](O[C@@H]2[C@@H](O)[C@H](O[C@@H]3[C@@H](O)[C@@H](O)C(O[C@H]4[C@H](OC(=O)[C@]56CCC(C)(C)C[C@H]5C5=CCC7[C@@]8(C)C[C@H](O)[C@H](O[C@@H]9C[C@H](CO)[C@@H](O)[C@H](O)[C@H]9O)[C@@](C)(CO)C8[C@H](O)C[C@@]7(C)[C@]5(C)CC6)OC[C@H](O)[C@@H]4O)O[C@H]3C)OC[C@H]2O)[C@H](O)[C@H](O)[C@H]1O (stereo partly drawn)	24.3 µM (active)	inactive	inactive	inactive	inactive	inactive	inactive	inactive	inactive	inactive	inactive	inactive	inactive	inactive	inactive	inactive	inactive	inactive	inactive	inactive
COc1c(O)cc2oc(-c3ccccc3)cc(=O)c2c1O	44 µM (active)	inactive	inactive	inactive	inactive	inactive	inactive	inactive	–	inactive	inactive	inactive	–	inactive	inactive	inactive	inactive	–	inactive	–
Oc1ccc(/C=C2/c3cc(O)cc(O)c3C(c3ccc(O)cc3)[C@H]2c2cc(O)cc(O)c2)cc1 (stereo partly drawn)	27.7 µM (active)	inactive	inactive	14.9 µM (active)	inactive	inactive	inactive	inactive	inactive	inactive	inactive	inactive	inactive	inactive	inactive	inactive	inactive	inactive	inactive	–
CC(C)=CCC[C@@H](C)[C@@H]1CC[C@@]2(C)C[C@H]3C(C)=CC(=O)[C@@H]3/C(C=O)=C\C[C@H]12	44 µM (active)	9.41 µM (active)	5.95 µM (active)	10.6 µM (active)	–	–	26.4 µM (active)	–	inactive	–	–	–	inactive	inactive	17.2 µM (active)	inactive	inactive	20.9 µM (active)	42.8 µM (active)	10.5 µM (active)
C=C1C[C@@]23C=CC(=O)[C@@](C)(CCC(=O)Nc4c(O)ccc(C(=O)O)c4O)C2C[C@@H]1CC3 (stereo partly drawn)	27.7 µM (active)	inactive	inactive	inactive	inactive	inactive	inactive	inactive	inactive	inactive	inactive	inactive	inactive	inactive	inactive	inactive	inactive	inactive	inactive	inactive
O=c1cc(-c2ccc(O)c(O[C@@H]3O[C@H](CO)[C@@H](O)[C@H](O)[C@H]3O)c2)oc2cc(O[C@@H]3O[C@H](CO)[C@@H](O)[C@H](O)[C@H]3O)cc(O)c12	27.7 µM (active)	inactive	inactive	inactive	inactive	inactive	inactive	inactive	inactive	inactive	inactive	inactive	inactive	inactive	inactive	inactive	inactive	inactive	inactive	inactive
CN1C(=O)C2C(N=CN2C)N(C)C1=O (stereo not drawn)	inactive	inactive	inactive	inactive	inactive	inactive	inactive	inactive	inactive	inactive	inactive	inactive	inactive	inactive	inactive	inactive	inactive	inactive	inactive	inactive
CCCCCC[C@H](CCCCC[C@@H](O)C(N)=O)OC(=O)[C@@H]1CC=CN1C(=O)c1ccccc1O	62.1 µM (active)	inactive	inactive	–	inactive	inactive	inactive	inactive	inactive	inactive	inactive	inactive	inactive	inactive	inactive	inactive	inactive	inactive	inactive	inactive
O=C1CC(c2cc(O)cc(O)c2)Oc2cc(O)ccc21 (stereo not drawn)	34.9 µM (active)	inactive	inactive	inactive	inactive	inactive	inactive	inactive	inactive	inactive	inactive	inactive	inactive	inactive	inactive	inactive	inactive	inactive	–	inactive
C[C@@H](O)[C@H]1OC(=O)C=C2[C@]3(C)[C@H]4[C@H](OC(=O)[C@@]4(C)[C@@H](O)[C@H]4O[C@H]43)[C@H]3O[C@@]231	inactive	3.34 µM (active)	3.35 µM (active)	1.33 µM (active)	inactive	inactive	inactive	inactive	0.524 µM (active)	–	inactive	3.32 µM (active)	inactive	inactive	12.2 µM (active)	inactive	inactive	9.33 µM (active)	7.6 µM (active)	1.48 µM (active)
C/C=C1/CC[C@@H]2c3[nH]c4ccccc4c3CCN2C1	inactive	inactive	inactive	inactive	inactive	inactive	inactive	inactive	inactive	inactive	inactive	inactive	inactive	inactive	inactive	inactive	inactive	inactive	inactive	inactive
C=C(C)C(=O)O[C@H]1C[C@H](C)[C@@H](OC(C)=O)CC[C@@]2(C)O[C@@H]2[C@H]2OC(=O)C(COC(C)=O)=C12	31.1 µM (active)	4.2 µM (active)	11.9 µM (active)	2.36 µM (active)	–	–	–	9.35 µM (active)	–	23.4 µM (active)	16.6 µM (active)	6.62 µM (active)	inactive	inactive	9.68 µM (active)	inactive	inactive	–	9.57 µM (active)	–
C[C@@H]1O[C@@H](Oc2c(-c3ccc(O)cc3)oc3cc(O)cc(O)c3c2=O)[C@H](O)[C@H](O)[C@H]1O	44 µM (active)	–	inactive	inactive	inactive	inactive	inactive	inactive	inactive	inactive	inactive	inactive	inactive	inactive	–	inactive	inactive	inactive	inactive	inactive
C/C(=C\[C@H](C)C(=O)CCCC1CC(=O)NC(=O)C1)C(O)[C@@H](C)[C@H](O)C/C=C/CC/C=C/C(=O)O (stereo partly drawn)	55.3 µM (active)	inactive	inactive	inactive	inactive	inactive	inactive	inactive	inactive	inactive	inactive	inactive	inactive	inactive	inactive	inactive	inactive	inactive	inactive	inactive
CC1=CC2=C[C@H](C)C[C@@]23OC(=C(C)C3=O)CC(C)(C)/C=C/C1=O	55.3 µM (active)	0.838 µM (active)	0.668 µM (active)	2.11 µM (active)	inactive	inactive	–	0.935 µM (active)	inactive	1.65 µM (active)	0.933 µM (active)	0.935 µM (active)	inactive	inactive	1.09 µM (active)	–	–	–	1.52 µM (active)	2.64 µM (active)
C=C(C)CC[C@H](Cc1c(O)cc(O)c2c1O[C@H](c1ccc(O)cc1O)CC2=O)C(=C)C	19.6 µM (active)	inactive	inactive	inactive	inactive	inactive	inactive	inactive	inactive	inactive	inactive	inactive	inactive	inactive	inactive	inactive	inactive	23.4 µM (active)	inactive	inactive
